# Compound activity: PubChem, National Center for Advancing Translational Sciences (NCATS)
# Abeta rescue – compounds reversing amyloid beta toxicity in yeast. yeast expressing A-beta42, growth rescue, OD600, 48 h; response scale: 0% DMSO, 100% iron-clioquinol control. Potency, µM (doses to about 46.1 µM), actives largely listed as activators. 410,000 compounds, 0.063% hits. AID 1347071; also: nearly all actives have a fitted effect of over 55% in size
#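 Yeast growth medium received pinned compounds, then yeast cells expressing toxic A-beta were added; plates incubated at 30 C for 48 hr. Growth read as absorbance at 600 nm, normalized to DMSO and equimolar FeCl3 plus clioquinol controls.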
# FUS suppressor – FUS proteinopathy suppression in yeast | S. cerevisiae FUS-expressing, growth rescue, OD600, 24 h | 390,000 compounds, 0.24% hits | Potency, µM (doses to about 76.6 µM), hits mostly activators;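 also: plate controls were DMSO vehicle for no effect and reference control for full effect; nearly all actives have a fitted effect of over 55% in size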
#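 Compound concentration series was pinned onto galactose-induced FUS-expressing yeast seeded at OD 0.005. Plates sat 24hr at 30C; absorbance at 600 nm gave growth. DMSO served as background control.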
# TDP43 rescue – inhibitors of TDP-43 toxicity in yeast; TDP-43 expressing yeast growth rescue, BacTiter-Glo, 24 h; Potency, µM (doses to about 46.1 µM), inactives show at the top dose growth rescue (activation), usual class: activators; 410,000 compounds, 1.8% hits; also: % of control where 0% means no effect; nearly all actives have a fitted effect of over 50% in size
#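 Growth rescue of TDP-43-toxic yeast measured as ATP luminescence (BacTiter-Glo). Cells grown to mid-log in raffinose, induced in galactose at OD600=0.02, exposed to compound 24 hr at 30 deg C.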
# aSyn yeast inh – alpha-synuclein toxicity inhibition in yeast; Potency, µM (top dose mostly 46.1 µM), inactives show at the highest dose growth rescue (activation), usual class: activators; 370,000 compounds, 0.14% hits; Yeast expressing alpha-synuclein, growth rescue, BacTiter-Glo, 24 h; also: % of control where 0% means no effect; nearly all actives have a fitted effect of over 65% in size
#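 Rescue of yeast growth: cells expressing toxic alpha-synuclein, induced in galactose at OD600 0.02, incubated with compound 24 h at 30 C. ATP luminescence quantified growth; inhibitors of toxicity appear as activators.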
# Starred values were filed as active, the others as inactive; i = inactive; u = inconclusive; x = no result shown. Shown are actives, neighbours in structure and some others; about 2.1% of the full set was active somewhere. Calls follow the shape of the dose curve; as a rule, active = well fitted curve in the direction sought with a large enough effect; inconclusive = small, poorly fitted or top-dose-only effect, or another doubt; inactive = no such curve, though single readings can be large; an effect the other way counts as inactive or inconclusive. Potency is read from the fitted curve at half-maximal effect.
SMILES,Abeta rescue,FUS suppressor,TDP43 rescue,aSyn yeast inh
NC(=S)N/N=C/C=C/c1ccccc1,i,i,10µM*,5%
CCCNC(=O)c1ccc2c(c1)N=C(C)c1c(C)ccc(C)c1S2,i,i,u,21%
CCOc1ccccc1C(=O)Nc1ccc2nc3c(c(Nc4ccc(OC)c(OC)c4)c2c1)CCCC3,i,i,11%,x
Cc1ccc(OCc2cc(C(=O)N3CCC(C(O)C(C)C)CC3)no2)cc1C (configuration not stated),i,u,16µM*,12%
CN(C)c1ccc(/C=C2\C=Cc3ccccc32)c(F)c1,x,x,x,-12%
Cc1ccc(Sc2c(C)nn(-c3ccccc3)c2OC(=O)C(C)(C)C)cc1,i,i,14µM*,x
COc1ccc(C(=O)/C=C/c2ccc(OC)c(O)c2)c(F)c1,i,x,22µM*,-4%
Cc1cccc(-c2nc3nc(C)cc(NC(C)c4ccccc4)n3n2)c1 (configuration not stated),i,i,25µM*,-9%
Cc1ccc(O)c(-c2cc3ccccc3[nH]2)c1,i,i,3.2µM*,-5%
CCCc1ccc(C(C)NC(=S)NCc2ccc(F)cc2)cc1 (configuration not stated),3.5µM*,i,5%,-6%
COC(=O)N1C(=O)[C@@](c2ccc(OC)cc2)(C(C)C)N1C(=O)OC,i,i,15%,8%
C=CCOc1c(Br)cc(CNc2ccc(NC(=O)CCC)cc2)cc1OCC,u,i,u,2%
COC(=O)c1ccc(-n2c(C)cc(C(=O)CCl)c2C)cc1,i,i,u,-23%
CCSc1ncc(Cl)c(C(=O)Nc2sc3c(c2C(=O)NCCOC)CCCC3)n1,x,x,x,-2%
CC1(C)OC(=O)C2(Cc3ccc(Cl)cc3N3CCCCC32)C(=O)O1 (configuration not stated),x,x,x,1%
CCOC(=O)[C@]12CCCCC/C=C\1N(CCc1ccc(Cl)cc1)C(=O)[C@H]2CC(=O)N1CCSCC1,x,i,x,x
COc1cccc(OC)c1C(=O)NCCc1csc(-c2ccc(Cl)cc2)n1,i,i,22µM*,x
O=[N+]([O-])c1ccc(-c2c(-c3ccccc3)ncc3cc(F)ccc23)cc1,i,u,0%,-23%
O=C(c1ccccc1)n1ccn(-c2ccccc2)c1=S,i,i,11µM*,-1%
Cc1nc(Nc2ccccc2)sc1C(=O)Nc1ccccc1,i,i,10µM*,-1%
Cc1ccc(C(=O)NNC(=O)C2CC2)cc1Br,i,i,8%,-1%
O=C(NC1CCCCN(Cc2cccc(F)c2)C1=O)c1ccc2ccccc2c1 (configuration not stated),x,i,x,x
COc1cc(/C=C/C(=O)OCC(=O)NCCC2=CCCCC2)cc(OC)c1OC,i,i,35µM*,14%
COc1cc(/C=C/C(=O)N2CCC=CC2=O)cc(OC)c1OC,i,i,22µM*,13%
Cc1cccc(Nc2nc(N)c([N+](=O)[O-])c(N3CC(C)CC(C)C3)n2)c1 (configuration not stated),i,i,17%,8%
SMILES,Abeta rescue,FUS suppressor,TDP43 rescue,aSyn yeast inh
Cc1ccc(Cc2nc3ccccc3nc2SCC(=O)N2CCCc3ccccc32)cc1,i,i,18%,x
CC(C)CC(=O)NC(=S)NNC(=O)c1ccc([N+](=O)[O-])cc1,u,i,18µM*,u
CCc1ccc(CCC(=O)Nc2ccc(Br)cc2)o1,i,i,22µM*,-25%
C[C@H]1CN([C@@H](C)CO)S(=O)(=O)c2ccc(/C=C/c3ccccc3)cc2O[C@H]1CN(C)C(=O)NC1CCCCC1,i,11µM*,18%,7%
COc1ccc(CNC(=O)Cc2ccc(NC(=O)N3CCCCc4ccccc43)cc2)cc1,i,i,8%,x
CCCCOCCCNC(=O)C[C@@H]1C(=O)N2CCCC3=C2[C@@]1(C(=O)OCC)CCC3,x,i,x,x
CN(C(=S)Oc1ccc(C(=O)Nc2ccccc2)cc1)c1ccccc1,i,x,13µM*,0%
COC(=O)c1cccc(Nc2c(-c3ccc(SC)cc3)nc3nc[nH]n23)c1,i,u,20%,x
